Assay [1] can be described thus: qHTS assay to identify small molecule antagonists of the thyroid receptor (TR) signaling pathway - cell viability counter screen (AID 743064). Note: nearly all actives have a fitted effect of over 50% in size. Summed up:
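GH3.TRE-Luc cells, 4 h pre-plating; cpd + T3 1 nM final; 37 °C 23.5 h; CellTiter-Fluor 30 min; fluorescence read.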
On the technique in general: In qHTS, concentration-response curves come from the screen itself.

Assay [2] is described as follows: qHTS assay to identify small molecule antagonists of the estrogen receptor alpha (ER-alpha) signaling pathway - cell viability counter screen (AID 743074; calls by dose curve;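 note: HEK293 cells carrying ER-alpha-UAS-bla reporter stimulated with 17beta-estradiol; nearly all actives have a fitted effect of over 45% in size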).
A short description of assay [3]: qHTS assay to identify small molecule antagonists of the estrogen receptor alpha (ER-alpha) signaling pathway using the BG1 cell line - cell viability counter screen (AID 743081).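 Note: compound given together with 17beta-estradiol as the ER stimulus; series mostly up to about 70 µM; nearly all actives have a fitted effect of over 45% in size.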
The next assay has as its target Aromatase (Homo sapiens) (UniProt P11511). In words: qHTS assay to identify aromatase inhibitors (AID 743083). Note: series mostly up to about 70 µM; nearly all actives have a fitted effect of over 55% in size.
The nature of assay [4]: qHTS assay to identify aromatase inhibitors - cell viability counter screen (AID 743084).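 Note: cells stimulated with testosterone during compound exposure; nearly all actives have a fitted effect of over 55% in size.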
In assay [5] the target is Aryl hydrocarbon receptor (Homo sapiens) (UniProt P35869). Description: qHTS assay to identify small molecule that activate the aryl hydrocarbon receptor (AhR) signaling pathway (AID 743085).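 For activation: HG2L7.5c1 human HepG2 liver cells with stably integrated DRE-driven firefly reporter; series mostly up to about 70 µM.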 Note: nearly all actives have a fitted effect of over 15% in size. Note: potency is the fitted concentration of half-maximal effect. Put shortly:
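Luminescence read-out: ONE-Glo reagent, 30 min at room temperature, in HG2L7.5c1 HepG2 reporter cells treated 24 h at 37C. Viability was measured beforehand by CellTiter-Fluor fluorescence after 30 min at 37C.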

Assay [6] is described as follows: qHTS assay to identify small molecule that activate the aryl hydrocarbon receptor (AhR) signaling pathway - cell viability counter screen (AID 743086).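 Note: HepG2 liver cells carrying the AhR DRE luciferase reporter; series mostly up to about 70 µM; nearly all actives have a fitted effect of over 45% in size.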 Summed up:
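Cytotoxicity counter screen: CellTiter-Fluor signal (30 min, 37 C) in 4000 HepG2 cells/well carrying the DRE-luciferase reporter, following 24 h compound exposure at 37 C.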

In assay [7] the target is Peroxisome proliferator-activated receptor gamma (Homo sapiens) (UniProt P37231). Description: qHTS assay to identify small molecule agonists of the peroxisome proliferator-activated receptor gamma (PPARg) signaling pathway (AID 743094; active = well fitted activation curve with a large enough effect in the signal ratio in the repeat runs, not every such curve was filed as active; the % refers to the signal ratio). Put shortly:
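GeneBLAzer PPARg UAS-bla HEK293H cells carrying a stably integrated beta-lactamase reporter were pre-incubated 5 h at 37C, then exposed to compounds in DMSO for 17 h at 37C; LiveBLAzer B/G FRET substrate was added for 1 h at room temperature and fluorescence read.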

Assay [8] is described as follows: qHTS assay to identify small molecule antagonists of the peroxisome proliferator-activated receptor gamma (PPARg) signaling pathway - cell viability counter screen (AID 743194). Note: nearly all actives have a fitted effect of over 55% in size. Put shortly:
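Viability was measured as CellTiter-Glo luminescence in GeneBLAzer PPARg UAS-bla HEK293H cells. These cells had been exposed 17 h at 37 C to compounds together with rosiglitazone at 50 nM final, with the beta-lactamase readout taken in the same wells.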

The nature of assay [9]: qHTS assay for small molecule activators of the heat shock response signaling pathway - cell viability counter screen (AID 743209). Note: nearly all actives have a fitted effect of over 50% in size. Summed up:
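CellSensor HSE-bla HeLa cells, plated overnight at 37 C/5% CO2, were exposed to compounds in DMSO for 5 h at 37 C. Viability was then read in the same wells by CellTiter-Glo luminescence after 30 min at room temperature.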

The nature of assay [10]: qHTS assay for small molecule activators of the heat shock response signaling pathway (AID 743210; active = well fitted activation curve with a large enough effect in the signal ratio in the repeat runs, with a control signal flat, not every such curve was filed as active; the % refers to the signal ratio;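 note: HeLa cells with beta-lactamase reporter driven by heat shock elements; series mostly up to about 63 µM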). Put shortly:
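In HSE-bla HeLa cells, 5 h compound incubation (37 C) precedes addition of LiveBLAzer B/G substrate; after 2.5 h at room temperature, fluorescence intensity indicates reporter induction.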

A short description of assay [11]: qHTS assay to identify small molecule antagonists of the thyroid receptor (TR) signaling pathway (AID 743065). Note: nearly all actives have a fitted effect of over 55% in size. Note: potency is the fitted concentration of half-maximal effect. Put shortly: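 Antagonism measured as loss of luciferase signal in GH3 cells stably carrying a TRE-luciferase reporter, co-treated with compound and T3 (1 nM final) for 23.5 h at 37 C. Viability was read in the same well by CellTiter-Fluor.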
In assay [12] the test system is thyroid hormone receptor (rat, GH3 cells). In words: qHTS assay to identify small molecule agonists of the thyroid receptor (TR) signaling pathway (AID 743066; calls by dose curve).
Assay [13] concerns the target Estrogen receptor (Homo sapiens) (UniProt P03372). Description: qHTS assay to identify small molecule antagonists of the estrogen receptor alpha (ER-alpha) signaling pathway (AID 743069; active = well fitted curve in the direction sought with a large enough effect in the signal ratio in the repeat runs, not every such curve was filed as active; the % refers to the signal ratio). Put shortly: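 Compound effects are measured against 17beta-estradiol stimulation in HEK293 cells with a UAS-controlled beta-lactamase reporter for ER-alpha. Exposure lasts 18 hr at 37C; LiveBLAzer B/G FRET substrate follows for 2 hr at room temperature.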

For assay [14] the target is unchanged. In words: qHTS assay to identify small molecule agonists of the estrogen receptor alpha (ER-alpha) signaling pathway (AID 743075; calls by dose curve).
Assay [15] shares this target. In words: qHTS assay to identify small molecule agonists of the estrogen receptor alpha (ER-alpha) signaling pathway using the BG1 cell line (AID 743079). Note: nearly all actives have a fitted effect of over 20% in size. Note: potency is the fitted concentration of half-maximal effect.
Assay [16] can be described thus: qHTS assay to identify small molecule antagonists of the estrogen receptor alpha (ER-alpha) signaling pathway using the BG1 cell line (AID 743080; calls by dose curve;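 note: BG1 cells stimulated with 17beta-estradiol alongside compound; series mostly up to about 70 µM; nearly all actives have a fitted effect of over 25% in size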). Put shortly:
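Luminescence from a 4×ERE-luciferase reporter in BG1-Luc-4E2 cells served as read-out. Cells, pre-cultured 5 days in stripped-serum phenol-red-free medium, were exposed to compound with 17beta-estradiol co-stimulation for 21.5 h at 37 C.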

Assay [17] can be described thus: qHTS assay for small molecule agonists of the antioxidant response element (ARE) signaling pathway - cell viability counter screen (AID 743203; calls by dose curve; note: nearly all actives have a fitted effect of over 55% in size). Summed up:
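CellSensor ARE-bla HepG2 cells, 2,000 per well, rested 5 hrs at 37C/5% CO2, then exposed to compound in DMSO for 16 hrs; viability read as CellTiter-Glo luminescence after 30 min at room temperature, in the reporter wells.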

A short description of assay [18]: qHTS assay for small molecule agonists of the antioxidant response element (ARE) signaling pathway (AID 743202; active = well fitted activation curve with a large enough effect in the signal ratio in the repeat runs, not every such curve was filed as active; the % refers to the signal ratio; note: potency is the fitted concentration of half-maximal effect). Summed up:
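An ARE-responsive beta-lactamase gene stably integrated in HepG2 cells serves as reporter. After 5 h plating and 16 h compound incubation at 37 C, fluorescence of the B/G FRET substrate was measured.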

Assay [19] addresses Peroxisome proliferator-activated receptor gamma (Homo sapiens) (UniProt P37231). Description: qHTS assay to identify small molecule antagonists of the peroxisome proliferator-activated receptor gamma (PPARg) signaling pathway (AID 743191; calls by dose curve; note: series mostly up to about 63 µM; nearly all actives have a fitted effect of over 30% in size). Summed up: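 Beta-lactamase reporter under UAS control in HEK293H PPARg-bla cells; compound treatment 17 h at 37C. Read-out: fluorescence intensity after 1 h room-temperature incubation with LiveBLAzer B/G FRET substrate.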

Results filed as inconclusive are left out. The source made the active and inactive calls. Unless noted, calls come from the whole dose curve; as a rule, active = well fitted curve in the direction sought with a large enough effect in the repeat runs; inconclusive = weak or mixed curves; inactive = no such curve, though single readings can be large; an effect the other way counts as inactive or inconclusive.

Aromatase (Homo sapiens), sequence (P11511 whole entry, looked up): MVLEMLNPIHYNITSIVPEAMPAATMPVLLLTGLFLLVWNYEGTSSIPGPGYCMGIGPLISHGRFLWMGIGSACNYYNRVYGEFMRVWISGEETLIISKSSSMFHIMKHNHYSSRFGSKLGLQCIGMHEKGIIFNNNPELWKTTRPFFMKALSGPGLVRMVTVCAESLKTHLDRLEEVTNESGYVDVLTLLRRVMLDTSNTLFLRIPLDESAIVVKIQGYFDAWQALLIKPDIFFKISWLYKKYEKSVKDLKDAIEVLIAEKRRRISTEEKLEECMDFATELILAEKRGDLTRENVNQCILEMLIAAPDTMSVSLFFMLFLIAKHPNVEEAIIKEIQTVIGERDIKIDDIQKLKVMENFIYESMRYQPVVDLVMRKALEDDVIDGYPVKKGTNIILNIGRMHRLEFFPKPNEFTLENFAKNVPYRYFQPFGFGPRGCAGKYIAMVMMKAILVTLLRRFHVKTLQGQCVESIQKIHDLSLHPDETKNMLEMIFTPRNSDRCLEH
Estrogen receptor (Homo sapiens), sequence (P03372 whole entry, looked up): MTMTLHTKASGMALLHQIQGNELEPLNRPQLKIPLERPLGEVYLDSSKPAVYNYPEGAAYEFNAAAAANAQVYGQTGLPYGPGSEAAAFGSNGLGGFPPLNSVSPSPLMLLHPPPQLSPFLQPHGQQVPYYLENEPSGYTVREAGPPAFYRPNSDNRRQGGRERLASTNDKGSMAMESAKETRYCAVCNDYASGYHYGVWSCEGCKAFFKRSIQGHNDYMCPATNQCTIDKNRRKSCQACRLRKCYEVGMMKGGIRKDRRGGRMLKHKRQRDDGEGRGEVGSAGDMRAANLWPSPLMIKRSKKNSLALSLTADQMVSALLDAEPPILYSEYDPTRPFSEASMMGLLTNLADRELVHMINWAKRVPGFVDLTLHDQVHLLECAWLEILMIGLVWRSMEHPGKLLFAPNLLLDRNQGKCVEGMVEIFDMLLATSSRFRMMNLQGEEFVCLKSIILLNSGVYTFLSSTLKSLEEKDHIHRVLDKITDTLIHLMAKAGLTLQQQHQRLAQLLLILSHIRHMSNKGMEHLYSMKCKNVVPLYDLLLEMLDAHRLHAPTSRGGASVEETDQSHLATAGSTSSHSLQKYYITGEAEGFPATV
Aryl hydrocarbon receptor (Homo sapiens), sequence (P35869 whole entry, looked up): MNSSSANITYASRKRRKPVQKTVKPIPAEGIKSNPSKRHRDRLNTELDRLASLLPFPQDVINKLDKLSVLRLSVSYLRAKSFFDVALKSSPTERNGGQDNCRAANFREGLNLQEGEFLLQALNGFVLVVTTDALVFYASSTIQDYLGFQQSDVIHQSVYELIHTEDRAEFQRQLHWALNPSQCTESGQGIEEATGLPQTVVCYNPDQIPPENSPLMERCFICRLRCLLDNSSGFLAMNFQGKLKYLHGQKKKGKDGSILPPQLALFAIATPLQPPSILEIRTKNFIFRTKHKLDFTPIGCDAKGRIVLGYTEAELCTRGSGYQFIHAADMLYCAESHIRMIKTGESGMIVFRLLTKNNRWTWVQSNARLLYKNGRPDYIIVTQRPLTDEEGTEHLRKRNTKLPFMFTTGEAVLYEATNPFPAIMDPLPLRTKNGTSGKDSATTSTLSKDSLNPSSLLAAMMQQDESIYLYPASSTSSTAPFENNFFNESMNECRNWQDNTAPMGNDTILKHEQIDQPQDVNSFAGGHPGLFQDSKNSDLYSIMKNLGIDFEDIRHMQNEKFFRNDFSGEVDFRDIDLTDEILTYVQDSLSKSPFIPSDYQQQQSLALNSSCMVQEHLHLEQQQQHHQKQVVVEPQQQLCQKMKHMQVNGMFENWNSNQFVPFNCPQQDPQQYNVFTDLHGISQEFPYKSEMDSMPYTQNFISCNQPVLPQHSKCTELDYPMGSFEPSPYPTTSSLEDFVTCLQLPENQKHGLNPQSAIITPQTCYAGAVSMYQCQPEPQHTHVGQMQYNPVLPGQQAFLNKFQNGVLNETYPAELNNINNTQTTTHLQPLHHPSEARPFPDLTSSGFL
Peroxisome proliferator-activated receptor gamma (Homo sapiens), sequence (P37231 whole entry, looked up): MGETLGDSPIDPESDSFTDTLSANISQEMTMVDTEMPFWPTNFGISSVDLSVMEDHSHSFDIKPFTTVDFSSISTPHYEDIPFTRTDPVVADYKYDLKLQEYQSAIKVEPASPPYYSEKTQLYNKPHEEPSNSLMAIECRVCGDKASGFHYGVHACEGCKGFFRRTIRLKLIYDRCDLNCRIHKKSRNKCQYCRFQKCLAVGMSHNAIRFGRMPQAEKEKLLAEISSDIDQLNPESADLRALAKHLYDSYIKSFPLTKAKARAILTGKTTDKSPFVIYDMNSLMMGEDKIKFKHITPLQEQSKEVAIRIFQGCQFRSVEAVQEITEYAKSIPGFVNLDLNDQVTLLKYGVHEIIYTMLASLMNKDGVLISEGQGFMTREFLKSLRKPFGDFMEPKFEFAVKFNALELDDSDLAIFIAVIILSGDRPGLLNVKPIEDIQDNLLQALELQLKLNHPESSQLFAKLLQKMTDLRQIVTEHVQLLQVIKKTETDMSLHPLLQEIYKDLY

On to `CCCC(=O)OCCc1ccccc1`, for which the Potency entry (in assay [1]; in assay [2]; in [3]; with Aromatase (Homo sapiens); in assay [4]; in assay [5]) was “inactive” throughout. Moreover, the Potency entry in assay [6], in assay [7], in assay [8], in [9] and in assay [10] was “inactive” each time.

As for `COC(=O)c1ccccc1OC`, the Potency result in assay [11], in [13], in assay [2], in assay [14], in assay [15] and in assay [16] was “inactive” throughout. The Potency entry (in assay [3]; with Aromatase (Homo sapiens); in assay [4]; in assay [5]; in assay [6]; in [7]) was “inactive” throughout. Moreover, the Potency result in [8], in assay [17] and in assay [9] was “inactive” in each case. In addition, the molecule was called inactive in [12].

As for `CC1(C)CCC[C@]2(C)[C@H]3CCO[C@]3(C)CC[C@@H]12`, the Potency entry (in assay [1]; in assay [2]; in assay [3]; with Aromatase (Homo sapiens); in assay [4]; in assay [7]) was “inactive” throughout. For the same molecule, the Potency result in assay [8], in assay [17] and in assay [9] was “inactive” in each case.

In the case of `O=c1oc2cc(O)ccc2c2oc3cc(O)ccc3c12`, the Potency result (in assay [1]; in assay [3]; with Aromatase (Homo sapiens); in assay [8]; in assay [17]; in assay [9]) was “inactive” throughout. Further, the Potency in [18] is 20.8 µM (active).

Regarding `CCN(CCN)c1cccc(C)c1`, the Potency result in [11], in assay [13], in [2], in assay [14], in [15] and in assay [16] was “inactive” in each case. Also, the Potency result (in assay [3]; with Aromatase (Homo sapiens); in assay [4]; in assay [5]; in assay [6]; in assay [19]) was “inactive” throughout. Also, the Potency entry in [8], in assay [17] and in [9] was “inactive” throughout. For the same molecule, in assay [12], the result was inactive.

For `CC(C(=O)O)c1ccc2c(c1)[nH]c1ccc(Cl)cc12` (centres undefined), the Potency result in assay [11], in assay [13], in assay [2], in assay [14], in assay [15] and in assay [16] was “inactive” each time. The Potency entry (in [3]; with Aromatase (Homo sapiens); in assay [4]; in assay [5]; in assay [6]; in [7]) was “inactive” each time. Also, the Potency result in assay [8], in assay [17], in [9] and in [10] was “inactive” in each case. Also, in assay [12], the outcome was inactive.

`[Cl][Pt-2]([Cl])([Cl])[Cl]`: the Potency entry in assay [11], in assay [13], in [2], in [14], in [15] and in [16] was “inactive” each time. For the same molecule, the Potency entry (in [3]; with Aromatase (Homo sapiens); in assay [4]; in [5]; in [6]; in [8]) was “inactive” throughout. In addition, the Potency result in assay [17], in [9] and in assay [10] was “inactive” each time. Further, in assay [12], the molecule was called inactive.

Regarding `CCCCNS(=O)(=O)c1ccc(C)cc1`, the Potency entry in assay [11], in assay [13], in assay [2], in assay [14], in assay [15] and in assay [16] was “inactive” in each case. Also, the Potency entry in assay [3], in [4], in assay [5], in assay [6], in [8] and in assay [17] was “inactive” throughout. Also, the Potency result in assay [9] and in [10] was “inactive” in each case. In addition, in [12], the call was inactive.

As to `CCCCN(CCCC)CC(O)c1cc(Cl)cc2c1-c1ccc(Cl)cc1/C2=C/c1ccc(Cl)cc1` (centres undefined), the Potency is 29.8 µM (active) in [11], 23.7 µM (active) in [15] and 26.6 µM (active) in assay [5]. Also, the Potency result (in [13]; in assay [14]; in assay [16]; in [3]; in the assay with Aromatase (Homo sapiens); in [4]) was “inactive” throughout. The Potency entry in assay [7], in assay [8] and in [18] was “inactive” each time.

Values taken from PubChem BioAssay (Tox21).
